From PubChem
LDHA block = blocks human lactate dehydrogenase A; purified LDHA, NADH/diaphorase-resazurin fluorescence; active compounds read low; activity change, % (values are at about 110 or 230 µM); 0.15% of 480,000 active; AID 1347041; in the data active = activity change below about -30%; inconclusive = mostly about -25% to -30%;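 note: plate controls were DMSO wells for no effect and wells without enzyme for full effect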
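Human LDH5 at 2 nM final in Tris HCl pH 7.4 with 0.06 mM NADH and 0.2 mM pyruvate, reacted 5 minutes at room temperature. Remaining NADH coupled via diaphorase/resazurin; resorufin fluorescence read at 0 and 20 minutes, normalized to enzyme-free and DMSO wells.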
DT40 TDP1 CPT = DT40-hTDP1 cell growth loss with CPT. chicken DT40 Tdp1-/-;hTDP1 cells + 20 nM CPT, ATP luminescence, 48 h. Potency, µM (doses to about 46.2 µM), for the others: at the top dose activity change, negative = growth inhibition, hits mostly inhibitors. 12% of 420,000 active. AID 686979; note: potency is the fitted concentration of half-maximal effect; nearly all actives have a fitted effect of over 55% in size
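Chicken DT40 Tdp1-/- cells complemented with human TDP1, 400 cells/well, exposed to compounds plus 20 nM camptothecin for at least 48 h at 37 C; viability read as ATP content by CellTiter-Glo luminescence.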
TDP1 cell noCPT = qHTS for Inhibitors of human tyrosyl-DNA phosphodiesterase 1 (TDP1): qHTS in cells in absence of CPT; DT40 Tdp1-/- hTDP1 cells, no CPT, ATP luminescence, 48 h; Potency, µM (top dose mostly 46.2 µM), for inactives: top-dose activity change, negative = growth inhibition, most hits filed as inhibitors; 15% of 420,000 active; AID 686978, 2013; note: potency is the fitted concentration of half-maximal effect; nearly all actives have a fitted effect of over 55% in size
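Seeded 400 DT40-hTDP1 cells/well (vehicle DMSO, no 20 nM CPT); pinned compounds; ≥48 hr at 37 °C; CellTiter-Glo luminescence as viability measure.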
IL-1B inflam inh = inhibitors of inflammasome signaling (IL-1 beta secretion) | THP-1 LPS/ATP IL-1B secretion, AlphaLISA, 16 h; active compounds read low | activity change, % at 57.5 µM | 4.7% of 360,000 active | AID 743279; in the data active = activity change below about -50%; inconclusive = mostly about -30% to -49%
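THP-1 cells pretreated 1 hr with compounds (up to 57.5 uM final), then stimulated with LPS (250 ng/mL final) plus ATP (1.25 mM final); secreted IL-1B measured by AlphaLISA after 16 hr, decreased signal indicating inhibition.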
VP16 counter = Gal4-VP16 reporter inhibition counter-screen | Potency, µM (titrated, usually from 53.6 µM), for the others: top-dose activity, negative = inhibition, usual class: inhibitors | Drosophila S2 Gal4-VP16 UAS-luciferase, luminescence, 20 h | 3.5% of 310,000 active | AID 2546;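 note: Gal4-VP16 expression switched on by copper sulfate through the metallothionein promoter; potency is the fitted concentration of half-maximal effect; nearly all actives have a fitted effect of over 50% in size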
RORg inh = inhibitors of mouse ROR gamma transcriptional activity; P51450; Drosophila S2 Gal4-RORgamma UAS-luciferase reporter, 20 h; Potency, µM (top dose mostly 53.6 µM), inactives show at the top dose activity change, negative = inhibition, hits mostly inhibitors; 5.4% of 310,000 active; note: potency is the fitted concentration of half-maximal effect; nearly all actives have a fitted effect of over 60% in size
Target sequence (P51450 whole entry, looked up, the tested form may be a part): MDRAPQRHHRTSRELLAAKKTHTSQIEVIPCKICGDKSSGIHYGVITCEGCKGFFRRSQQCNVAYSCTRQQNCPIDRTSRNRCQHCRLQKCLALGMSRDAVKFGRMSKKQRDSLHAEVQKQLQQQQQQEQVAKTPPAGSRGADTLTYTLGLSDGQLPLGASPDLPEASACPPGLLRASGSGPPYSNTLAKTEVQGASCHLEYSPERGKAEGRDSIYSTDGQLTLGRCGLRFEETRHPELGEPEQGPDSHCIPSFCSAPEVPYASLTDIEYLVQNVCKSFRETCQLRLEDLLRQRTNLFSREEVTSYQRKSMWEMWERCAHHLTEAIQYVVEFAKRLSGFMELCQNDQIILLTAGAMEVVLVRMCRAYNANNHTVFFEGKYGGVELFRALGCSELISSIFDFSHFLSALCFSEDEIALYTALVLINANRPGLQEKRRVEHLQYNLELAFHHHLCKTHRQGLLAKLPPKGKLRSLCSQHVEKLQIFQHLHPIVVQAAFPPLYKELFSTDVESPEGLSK
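A Gal4/UAS one-hybrid system in insect cells: metallothionein-promoter Gal4–ROR gamma fusion plus Photinus luciferase reporter. Copper sulfate 700 uM final, 20 hr ambient incubation, luminescent detection after 10 min with reagent.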
* = called active by the depositor; ? = inconclusive; . = no result shown; [ ] = another dose, or the depositor's remark. The list is not random: actives were taken first. Their share in the collection is about 18%. Unless noted, calls come from the whole dose curve; as a rule, active = well fitted curve in the direction sought with a large enough effect; inconclusive = small, poorly fitted or top-dose-only effect, or another doubt; inactive = no such curve, though single readings can be large; an effect the other way counts as inactive or inconclusive. Unless noted, % is set by controls: 0 for no effect and ±100 for the full control effect.

SMILES | LDHA block | DT40 TDP1 CPT | TDP1 cell noCPT | IL-1B inflam inh | VP16 counter | RORg inh
CCOC(=O)C1=C(C)N(C)C(=S)NC1c1ccccc1Cl (stereo not given) | -6.9 | -5.9% | 1.7% | -8.1 | ? | 8.91µM*
CN1CCC(N(C)S(=O)(=O)c2ccc(NC(=O)c3ccc(S(=O)(=O)N(C)C)cc3)cc2)CC1 | -14.5 | -0.3% | -27.0% | -10.6 | . | .
CCOC(=O)N1c2ccccc2Sc2ccccc21 | -3.8 | -11.0% | ? | 8.4 | 4.7% | 14.9%
Cc1ccc(NC(=O)c2ccc3ccccc3n2)cc1S(=O)(=O)N1CCOCC1 | -0.9 | ? | 14.6µM* | 40.9 | -16.8% | 24.3%
NC(=O)C1CC(=O)N(c2ccc(OCc3ccc(Cl)cc3)cc2)C1 (stereo not given) | 0.1 | ? | 23.1µM* | -3.1 | 1.0% | 7.6%
COc1ccc(-c2cn3c(n2)sc2cc(C(=O)Nc4cc(Cl)ccc4C)ccc23)cc1 | 3.9 | 6.51µM* | 2.91µM* | . | . | .
CCCc1cc(=O)oc2c(C)c(OCC(=O)NCc3ccncc3)ccc12 | -0.1 | . | . | . | . | .
COC(=O)CC1Oc2ccc(C)cc2-n2cc(-c3ccc(C)cc3)nc21 (stereo not given) | -6.4 | 16.4µM* | 13µM* | . | . | .
COc1cc(/C=N/NC(=O)c2cc(-c3ccccc3)nc3ccccc23)ccc1O | 2.0 | ? | ? | 47.7 | -9.1% | -17.4%
C=CCn1c(C)cc(C2=NNC(=NC(C)(C)C)SC2)c1C | -4.8 | ? | ? | -76.9* | 10µM* | 11.2µM*
CCCCCCC(=O)N(O)C1CC(=O)N(c2ccc(Br)cc2)C1=O (stereo not given) | -0.1 | 20.6µM* | 18.4µM* | -81.7* | ? | ?
Cc1ccc2nc(N(Cc3cccnc3)C(=O)CCS(=O)(=O)c3ccccc3)sc2c1 | 7.1 | ? | 16.4µM* | . | . | .
CC1CCCN(CC2CCCN2)C1 (stereo not given) | -2.6 | . | . | . | . | .
COc1ccc(N2C(=O)C(CC(=O)Nc3ccccc3)N(CCC3=CCCCC3)C2=O)cc1 (stereo not given) | 1.9 | 20.6µM* | 18.4µM* | . | . | .
CCOc1ccc(N(CC(=O)NCc2ccc(Cl)cc2Cl)S(C)(=O)=O)cc1 | -2.9 | . | . | . | . | .
O=C(NCc1ccccc1C(F)(F)F)c1cccc2c1C(=O)c1ccc(N3CCC(N4CCCCC4)CC3)cc1S2(=O)=O | -17.0 | 2.31µM* | 3.66µM* | -103.4* | . | .
Cc1cc(Nc2ccccc2C)c2c([N+](=O)[O-])cc(C)c(C)c2n1 | -1.5 | . | . | . | . | .
COc1ccc(C(=O)C[n+]2cn(C(F)F)c3ccccc32)c(F)c1 | -40.0* | ? | 20.6µM* | ? | 11.9% | 10.0%
COc1ccc(CC2(CO)CCN(Cc3cnn(-c4ccccc4)c3)CC2)cc1 | -14.3 | ? | ? | -95.1* | 10.6% | -10.9%
c1ccc(Nc2nc(Nc3ccccc3)nc(N3CCNCC3)n2)cc1 | -4.6 | ? | ? | -70.8* | 2.2% | -19.3%
Cc1nc(C(=O)NCc2cccs2)ccc1C#N | -0.4 | . | . | . | . | .
CCC(=O)Nc1ccccc1-c1nnc(SCC(=O)Nc2cc(Cl)ccc2Cl)[nH]c1=O | -7.8 | . | . | . | . | .
COc1ccc(CC(=O)Nc2cccc3c2CCCC3)cc1 | -7.8 | -18.1% | -14.9% | -2.1 | -3.9% | 7.8%
COc1cc(NC(=O)c2cc(C)on2)cc(C(=O)Nc2cccc(C(F)(F)F)c2)c1 | 2.0 | ? | ? | -17.3 | -16.4% | 12.5%
C(=N/N=C\c1ccccn1)/c1ccccn1 | -5.0 | . | . | . | . | .
SMILES | LDHA block | DT40 TDP1 CPT | TDP1 cell noCPT | IL-1B inflam inh | VP16 counter | RORg inh
Cc1ccnc2nc(C(=O)OCC(=O)Nc3ccccc3C(C)(C)C)nn12 | -6.2 | 3.7% | 9.6% | 0.0 | 2.9% | 5.9%
CN(C(=S)NC(=O)c1ccc(Cl)cc1)C1CCCCC1 | -9.7 | ? | ? | 19.5 | 0.794µM* | 0.316µM*
Fc1ccc(CNC(=S)NCCc2ccccc2)cc1 | -2.3 | . | . | . | . | .
CCOc1cccc(-c2c(C(=O)N/N=C/c3ccsc3)nnn2-c2nonc2N)c1 | -3.0 | -10.2% | 27.9% | 12.6 | 25.1µM* | 11.2µM*
CC1(C)CC(=O)C2=C(C1)OC(N)=C(C#N)C2c1cccc(Br)c1 (stereo not given) | 14.3 | . | . | . | . | .
Cc1cccc(NC(=O)COc2ccccc2C(=O)NC(C)c2ccccc2)c1 (stereo not given) | 3.5 | ? | 29.1µM* | 13.6 | -12.6% | 5.8%
CC(=O)c1ccc(N2CCN(C(=O)c3cc4c(-c5ccc(Cl)cc5)nn(C)c4s3)CC2)cc1 | 0.8 | . | . | . | . | .
CN(Cc1ccc(Br)cc1)c1ccc(S(N)(=O)=O)cn1 | -0.2 | . | . | . | . | .
COc1ccc(C)cc1NC(=O)c1ccc(-n2cccn2)cc1 | -5.0 | . | . | . | . | .
Cc1ccc(OC(C)C(=O)Nc2ccncc2)cc1 (stereo not given) | -4.3 | ? | 13µM* | -0.4 | 17.8µM* | ?
COc1cccc(NC(=O)C2(C)CCN2Cc2ccc(OC)c3ccccc23)c1 (stereo not given) | 0.2 | ? | -75.0% | -17.2 | . | .
N#CC1=C(N)Oc2cc(N)ccc2C1c1cccc(F)c1 (stereo not given) | -2.3 | ? | ? | -14.2 | -0.5% | -21.7%
CCCOc1c(Cl)cc(C(=O)Nc2ncccc2C)cc1OC | -6.8 | . | . | . | . | .
